Records with an inconclusive call do not appear. More than one record can exist for a structure, and the calls need not agree. Activity calls are given as the source filed them. Rule for the calls, unless noted: active = hit-call score of the fitted dose curve at least 0.9, where 1 is the maximum; inactive = score below 0.9.
Experiments:
[1] = biological target: Glucocorticoid receptor (Homo sapiens) (UniProt P04150); assay: ATG_GR_TRANS: Attagene TRANS-FACTORIAL HepG2 Assay for human Glucocorticoid Receptor (GR) (AID 2282978; active = hit-call score of the fitted dose curve at least 0.9, where 1 is the maximum;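 note: activators score as hits since higher reporter transcript over DMSO is fitted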); details: HepG2 Attagene TRANS GR reporter, mRNA transcription
Method in brief: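 Exogenous NR-GAL4 fusion activity was assessed through induced GAL4-UAS reporter transcripts in transfected human HepG2 cells, quantified after 24 h by RT-PCR and fluorescent capillary electrophoresis with DMSO as baseline.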

[2] = biological target: Bile acid receptor (Homo sapiens) (UniProt Q96RI1); assay: ATG_FXR_TRANS: Attagene TRANS-FACTORIAL HepG2 Assay for Farnesoid X Receptor (FXR) (AID 2282979; active = hit-call score of the fitted dose curve at least 0.9, where 1 is the maximum;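 note: hits raise reporter mRNA above DMSO so AC50 marks FXR activation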); details: HepG2 Attagene TRANS FXR-GAL4 reporter transcription
Method in brief: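 Reporter transcripts from transfected HepG2 cells were measured 24 h after dosing, using RT-PCR with capillary electrophoresis of 6-FAM-labelled fragments. The read-out reflects activity of exogenous FXR-Gal4 chimera on GAL4-UAS units, with induction relative to DMSO.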

[3] = biological target: Oxysterols receptor LXR-alpha (Homo sapiens) (UniProt Q13133); assay: ATG_LXRa_TRANS: Attagene TRANS-FACTORIAL HepG2 Assay for human Liver X Receptor alpha (LXRa) (AID 2282980; active = hit-call score of the fitted dose curve at least 0.9, where 1 is the maximum); details: HepG2 Attagene TRANS reporter, LXRa transactivation
Method in brief: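 Chemical-induced reporter mRNA measured by RT-PCR with fluorescent labelling and capillary electrophoresis after 24 h dosing of transiently transfected HepG2 cells expressing exogenous NR-Gal4 chimeras; increases scored against DMSO baseline.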

[4] = biological target: Oxysterols receptor LXR-beta (Homo sapiens) (UniProt P55055); assay: ATG_LXRb_TRANS: Attagene TRANS-FACTORIAL HepG2 Assay for human Liver X Receptor beta (LXRb) (AID 2282981; active = hit-call score of the fitted dose curve at least 0.9, where 1 is the maximum); details: HepG2 Attagene TRANS GAL4-LXRb reporter, mRNA
Method in brief: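 After 24 h of chemical treatment, transfected HepG2 cells yield total RNA; reporter cDNA is PCR-amplified, FAM-labelled, HpaI-cut and run on capillary electrophoresis. Signal reflects chimeric LXRb-Gal4 activity on GAL4-UAS reporters.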

[5] = ATG_M_06_TRANS: Attagene TRANS-FACTORIAL HepG2 Assay for M06 Transcription Factor (Internal Marker) (AID 2282983; active = hit-call score of the fitted dose curve at least 0.9, where 1 is the maximum); details: HepG2 Attagene TRANS M06 internal marker reporter
Method in brief: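 Background-control reporter readout: after 24 h chemical exposure of transiently transfected HepG2 (GAL4-UAS reporter units), mRNA quantified by RT-PCR with fluorescent labeling and capillary electrophoresis. Gain-of-signal fitting against DMSO baseline.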

[6] = ATG_M_32_TRANS: Attagene TRANS-FACTORIAL HepG2 Assay for M32 Transcription Factor (Internal Marker) (AID 2282984; active = hit-call score of the fitted dose curve at least 0.9, where 1 is the maximum); details: HepG2 Attagene TRANS M32 internal marker reporter
Method in brief: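 Cell-based TRANS-format assay in HepG2: exogenous chimeric GAL4 reporter units transiently expressed, compounds applied 24 h. Reporter mRNA detected by RT-PCR plus capillary electrophoresis; this readout is an internal background marker.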

[7] = biological target: Transcriptional activator Myb (Homo sapiens) (UniProt P10242); assay: ATG_Myb_CIS: Attagene CIS-FACTORIAL HepG2 Assay for human Myeloblastosis (Myb) Proto-Oncogene Transcription Factor (AID 2282986); details: HepG2 Attagene CIS-FACTORIAL Myb reporter transcription; actives raise or lower the signal
Method in brief: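 In this HepG2 transient-transfection format, cis-regulated reporter mRNA is quantified 24 h post-dosing by RT-PCR with capillary electrophoresis, fitted bidirectionally to DMSO baseline.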

[8] = biological target: Nuclear respiratory factor 1 (Homo sapiens) (UniProt Q16656); assay: ATG_NRF1_CIS: Attagene CIS-FACTORIAL HepG2 Assay for human Nuclear Respiratory Factor 1 (NRF1) Orphan Gene (AID 2282987); details: HepG2 NRF1 cis-element reporter, Attagene multiplex; actives raise or lower the signal
Method in brief: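 Using DMSO as baseline, gain- or loss-of-signal was fitted for reporter mRNA levels in HepG2 cells transiently transfected with cis-regulated reporter units. Samples were taken 24 h after dosing and read by RT-PCR with capillary electrophoresis.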

[9] = ATG_NFI_CIS: Attagene CIS-FACTORIAL HepG2 Assay for human Nuclear Factor I (NFI) (AID 2282989); details: HepG2 cis-regulatory reporter, NFI response element transcription; actives raise or lower the signal
Method in brief: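 Reporter transcription driven by endogenous transcription factors in HepG2 cells; 24 h treatment. Quantitation by labelled RT-PCR fragments on capillary electrophoresis, gain- or loss-of-signal relative to DMSO.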

[10] = biological target: Myc proto-oncogene protein (Homo sapiens) (UniProt P01106); assay: ATG_Myc_CIS: Attagene CIS-FACTORIAL HepG2 Assay for human Myelocytomatosis (Myc) Proto-Oncogene Transcription Factor (AID 2282990); details: HepG2, Attagene cis-reporter transcription factor activity; actives raise or lower the signal
Method in brief: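 HepG2, transient MRTU transfection (cis promoters, endogenous TFs); 24 h dosing; TriZol RNA → oligo(dT) RT → PCR → 6-FAM primer extension → HpaI cut → CE. Bidirectional fit vs DMSO.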

[11] = ATG_NF_kB_CIS: Attagene CIS-FACTORIAL HepG2 Assay for human Nuclear Factor Kappa B (NF-kB) (AID 2282991); details: HepG2 Attagene cis-factorial NF-kB reporter mRNA; actives raise or lower the signal
Method in brief: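 Endpoint from a 52-component multiplexed HepG2 reporter panel: cis-regulated transcription units transiently transfected, 24 h dosing, reporter mRNA quantified by RT-PCR and capillary electrophoresis, scored as increase or decrease against DMSO.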

[12] = ATG_NRF2_ARE_CIS: Attagene CIS-FACTORIAL HepG2 Assay for human Nuclear Factor Erythroid 2 Related Factor 2 (NFR2) response to Antioxidant Response Elements (ARE) (AID 2282992); details: HepG2 Attagene ARE/NRF2 reporter, transcription factor activity; actives raise or lower the signal
Method in brief: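 Endogenous transcription factor activity read out as reporter transcript levels (RT-PCR plus capillary electrophoresis, fluorescence) in transiently transfected HepG2 cells. Measured at 24 h after dosing; gain or loss of signal fitted versus DMSO.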

[13] = ATG_Oct_MLP_CIS: Attagene CIS-FACTORIAL HepG2 Assay for human Octamer-Binding Transcription Factor (Oct) (AID 2282993); details: HepG2 Attagene cis-factorial Oct reporter, mRNA; actives raise or lower the signal
Method in brief: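 Transfected HepG2 cells, 24 h treatment. Reporter mRNA quantified by RT-PCR–capillary electrophoresis; bidirectional fitting against DMSO.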

[14] = biological target: Cellular tumor antigen p53 (Homo sapiens) (UniProt P04637); assay: ATG_p53_CIS: Attagene CIS-FACTORIAL HepG2 Assay for human p53 Transcription Factor (AID 2282994); details: HepG2 p53 cis-element reporter, Attagene mRNA; actives raise or lower the signal
Method in brief: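 Endogenous p53 activity read in transiently transfected HepG2 from a cis-element-driven reporter transcript after 24 h exposure. RNA reverse-transcribed, PCR-amplified, fluorescently labelled and sized by capillary electrophoresis; gain or loss fitted against DMSO baseline.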

[15] = BSK_3C_TissueFactor: BioMAP Diversity Plus: 3C Assay for Tissue Factor Biomarker Activity (AID 2282997); details: BioMAP 3C HUVEC, tissue factor biomarker readout; actives raise or lower the signal
Method in brief: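 Tissue factor on primary human umbilical vein endothelium was read by ELISA 24 h after dosing, gain or loss relative to DMSO. Cytotoxicity ran alongside via SRB (0.1%, TCA-fixed, 560 nm).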

[16] = BSK_3C_uPAR: BioMAP Diversity Plus: 3C Assay for Urokinase-type plasminogen activator receptor (uPAR) Biomarker Activity (AID 2282998); details: BioMAP 3C HUVEC, uPAR biomarker ELISA; actives raise or lower the signal
Method in brief: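 Readout: ELISA for surface uPAR. System: human umbilical vein endothelial primary cells, 24 h after chemical exposure. Analysis: bidirectional fit, DMSO baseline.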

[17] = BSK_3C_VCAM1: BioMAP Diversity Plus: 3C Assay for Vascular cell adhesion molecule 1 (VCAM1) Biomarker Activity (AID 2282999); details: BioMAP 3C HUVEC, VCAM1 ELISA, cytokine-stimulated; actives raise or lower the signal
Method in brief: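 Activity fitted in both directions relative to DMSO, with ELISA measurement of the surface marker on primary HUVEC (3C) at 24 h post-treatment; parallel SRB staining (0.1% SRB, TCA-fixed, 560 nm) flagged overt cytotoxicity.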

[18] = BSK_4H_Eotaxin3: BioMAP Diversity Plus: 4H Assay for Eotaxin 3 Biomarker Activity (AID 2283000); details: primary human endothelial cells (HUVEC); actives raise or lower the signal
Method in brief: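 Human umbilical vein endothelial cells (BSK_4H system) dosed with test chemical; Eotaxin-3 (CCL26) measured by ELISA 24 h after dosing. Bidirectional curve fitting relative to DMSO negative control as baseline.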

[19] = biological target: human Peroxisome Proliferator-activated Receptor alpha (PPARa), PPARA (gene 5465) (UniProt Q07869); assay: ATG_PPARa_TRANS: Attagene TRANS-FACTORIAL HepG2 Assay for human Peroxisome Proliferator-activated Receptor alpha (PPARa) (AID 2283001; active = hit-call score of the fitted dose curve at least 0.9, where 1 is the maximum;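 note: potency for gain of reporter signal over DMSO so agonist or activator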)
Method in brief: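 Transfected HepG2 cells treated with test chemical for 24 h. RNA isolated, reverse-transcribed with oligo(dT), PCR-amplified, FAM-labelled and HpaI-digested. Fragments sized by capillary electrophoresis; gain-of-signal fit relative to DMSO.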

[20] = biological target: Nuclear receptor subfamily 4 group A member 2 (Homo sapiens) (UniProt P43354); assay: ATG_NURR1_TRANS: Attagene TRANS-FACTORIAL HepG2 Assay for human Nuclear Receptor Related Protein 1 (NURR1) (AID 2282985; active = hit-call score of the fitted dose curve at least 0.9, where 1 is the maximum); details: HepG2 Attagene TRANS reporter, mRNA readout
Method in brief: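 Measures transcriptional activation by an exogenous NR-Gal4 chimera in transfected HepG2 liver cells. After 24 h, reporter RNA is reverse-transcribed, amplified and resolved by capillary electrophoresis; DMSO defines baseline.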

Measured: AC50

Chain of Oxysterols receptor LXR-alpha (Homo sapiens) (Q13133 whole entry, looked up, the tested form may be a part): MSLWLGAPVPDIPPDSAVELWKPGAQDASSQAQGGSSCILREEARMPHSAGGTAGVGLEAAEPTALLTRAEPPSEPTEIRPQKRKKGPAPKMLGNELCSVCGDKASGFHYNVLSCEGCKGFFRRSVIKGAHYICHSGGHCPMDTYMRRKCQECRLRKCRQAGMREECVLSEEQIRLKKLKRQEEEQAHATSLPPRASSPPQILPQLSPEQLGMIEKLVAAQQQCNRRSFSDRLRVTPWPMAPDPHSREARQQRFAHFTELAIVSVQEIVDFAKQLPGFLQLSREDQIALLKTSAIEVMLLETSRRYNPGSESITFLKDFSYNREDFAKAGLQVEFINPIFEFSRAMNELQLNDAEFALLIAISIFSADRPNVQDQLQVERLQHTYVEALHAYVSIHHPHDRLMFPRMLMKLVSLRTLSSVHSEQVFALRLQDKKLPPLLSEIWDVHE
Chain of Myc proto-oncogene protein (Homo sapiens) (P01106 whole entry, looked up): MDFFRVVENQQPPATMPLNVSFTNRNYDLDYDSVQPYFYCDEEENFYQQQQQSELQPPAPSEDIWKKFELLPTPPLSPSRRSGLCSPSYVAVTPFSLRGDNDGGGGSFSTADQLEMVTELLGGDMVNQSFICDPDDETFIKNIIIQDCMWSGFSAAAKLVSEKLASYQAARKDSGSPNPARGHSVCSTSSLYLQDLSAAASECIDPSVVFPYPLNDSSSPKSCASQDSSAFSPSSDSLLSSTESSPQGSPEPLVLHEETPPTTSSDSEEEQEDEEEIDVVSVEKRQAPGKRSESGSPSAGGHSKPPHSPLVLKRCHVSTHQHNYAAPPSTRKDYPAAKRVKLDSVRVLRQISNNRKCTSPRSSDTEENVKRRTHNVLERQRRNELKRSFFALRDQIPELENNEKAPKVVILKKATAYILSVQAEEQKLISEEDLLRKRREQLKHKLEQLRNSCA
Chain of Transcriptional activator Myb (Homo sapiens) (P10242 whole entry, looked up): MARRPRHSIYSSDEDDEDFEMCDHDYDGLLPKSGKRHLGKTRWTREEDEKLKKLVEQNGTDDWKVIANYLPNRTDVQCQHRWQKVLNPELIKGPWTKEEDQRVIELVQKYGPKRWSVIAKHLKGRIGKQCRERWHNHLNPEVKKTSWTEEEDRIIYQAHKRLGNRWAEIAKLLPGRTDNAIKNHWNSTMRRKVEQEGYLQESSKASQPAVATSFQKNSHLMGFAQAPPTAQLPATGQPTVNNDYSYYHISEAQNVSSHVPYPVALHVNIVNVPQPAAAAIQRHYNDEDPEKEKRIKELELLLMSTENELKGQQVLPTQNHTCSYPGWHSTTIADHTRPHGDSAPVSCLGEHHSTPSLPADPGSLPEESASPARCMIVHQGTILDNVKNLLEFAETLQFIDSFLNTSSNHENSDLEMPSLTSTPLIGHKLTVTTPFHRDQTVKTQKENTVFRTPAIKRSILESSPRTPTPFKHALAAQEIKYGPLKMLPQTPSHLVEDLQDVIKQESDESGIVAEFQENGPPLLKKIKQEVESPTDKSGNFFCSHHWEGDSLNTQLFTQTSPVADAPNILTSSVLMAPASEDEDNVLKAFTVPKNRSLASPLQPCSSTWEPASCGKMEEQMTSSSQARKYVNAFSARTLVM
Chain of Oxysterols receptor LXR-beta (Homo sapiens) (P55055 whole entry, looked up, the tested form may be a part): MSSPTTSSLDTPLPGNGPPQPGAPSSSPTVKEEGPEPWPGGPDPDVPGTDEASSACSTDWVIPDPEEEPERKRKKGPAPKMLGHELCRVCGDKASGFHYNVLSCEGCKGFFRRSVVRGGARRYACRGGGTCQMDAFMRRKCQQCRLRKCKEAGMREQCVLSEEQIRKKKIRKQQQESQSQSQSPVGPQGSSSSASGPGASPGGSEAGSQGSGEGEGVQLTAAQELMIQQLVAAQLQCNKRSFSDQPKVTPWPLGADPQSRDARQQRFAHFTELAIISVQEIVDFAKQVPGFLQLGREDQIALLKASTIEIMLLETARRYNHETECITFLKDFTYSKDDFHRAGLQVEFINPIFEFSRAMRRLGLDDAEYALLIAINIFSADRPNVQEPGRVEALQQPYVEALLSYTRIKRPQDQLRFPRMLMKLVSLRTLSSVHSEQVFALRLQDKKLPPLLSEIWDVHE
Chain of Nuclear respiratory factor 1 (Homo sapiens) (Q16656 whole entry, looked up): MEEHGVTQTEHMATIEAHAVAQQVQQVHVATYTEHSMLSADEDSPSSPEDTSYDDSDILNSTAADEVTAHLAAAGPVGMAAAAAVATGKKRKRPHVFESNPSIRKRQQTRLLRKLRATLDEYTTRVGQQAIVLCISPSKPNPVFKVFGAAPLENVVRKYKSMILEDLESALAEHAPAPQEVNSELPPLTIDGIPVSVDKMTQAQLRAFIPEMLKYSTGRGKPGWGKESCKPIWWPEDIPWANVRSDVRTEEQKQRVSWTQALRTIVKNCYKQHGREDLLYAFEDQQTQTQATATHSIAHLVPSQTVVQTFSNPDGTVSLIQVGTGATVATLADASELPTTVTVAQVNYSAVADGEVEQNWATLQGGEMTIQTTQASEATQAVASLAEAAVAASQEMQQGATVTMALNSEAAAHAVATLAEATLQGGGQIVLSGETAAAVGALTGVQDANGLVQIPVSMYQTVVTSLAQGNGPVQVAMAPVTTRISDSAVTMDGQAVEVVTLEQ
Chain of Bile acid receptor (Homo sapiens) (Q96RI1 whole entry, looked up, the tested form may be a part): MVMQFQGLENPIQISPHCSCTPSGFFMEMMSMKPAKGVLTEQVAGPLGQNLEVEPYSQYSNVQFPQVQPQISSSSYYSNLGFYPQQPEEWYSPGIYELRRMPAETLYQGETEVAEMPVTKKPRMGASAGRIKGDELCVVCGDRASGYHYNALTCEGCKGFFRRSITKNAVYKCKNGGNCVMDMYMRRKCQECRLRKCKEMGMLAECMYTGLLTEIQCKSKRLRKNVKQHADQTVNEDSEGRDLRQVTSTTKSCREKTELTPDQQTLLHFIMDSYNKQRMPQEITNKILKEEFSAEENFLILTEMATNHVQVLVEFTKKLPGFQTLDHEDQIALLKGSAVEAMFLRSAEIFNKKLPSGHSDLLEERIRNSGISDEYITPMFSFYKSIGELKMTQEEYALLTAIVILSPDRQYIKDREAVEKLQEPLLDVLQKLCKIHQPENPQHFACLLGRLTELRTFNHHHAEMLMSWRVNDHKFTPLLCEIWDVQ
Chain of human Peroxisome Proliferator-activated Receptor alpha (PPARa), PPARA (gene 5465) (Q07869 whole entry, looked up, the tested form may be a part): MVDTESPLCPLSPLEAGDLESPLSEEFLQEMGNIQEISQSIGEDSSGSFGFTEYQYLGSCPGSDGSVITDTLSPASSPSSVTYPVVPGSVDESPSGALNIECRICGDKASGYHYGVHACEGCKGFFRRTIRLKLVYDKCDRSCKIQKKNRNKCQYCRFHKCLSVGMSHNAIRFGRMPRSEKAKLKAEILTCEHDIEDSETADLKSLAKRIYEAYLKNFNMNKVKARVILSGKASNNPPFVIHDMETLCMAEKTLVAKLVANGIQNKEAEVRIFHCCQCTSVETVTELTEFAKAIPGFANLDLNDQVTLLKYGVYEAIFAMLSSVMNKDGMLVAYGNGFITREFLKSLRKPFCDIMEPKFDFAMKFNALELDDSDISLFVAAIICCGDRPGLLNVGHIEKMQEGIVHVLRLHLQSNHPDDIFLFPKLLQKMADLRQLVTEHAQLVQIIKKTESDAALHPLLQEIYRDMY
Chain of Cellular tumor antigen p53 (Homo sapiens) (P04637 whole entry, looked up): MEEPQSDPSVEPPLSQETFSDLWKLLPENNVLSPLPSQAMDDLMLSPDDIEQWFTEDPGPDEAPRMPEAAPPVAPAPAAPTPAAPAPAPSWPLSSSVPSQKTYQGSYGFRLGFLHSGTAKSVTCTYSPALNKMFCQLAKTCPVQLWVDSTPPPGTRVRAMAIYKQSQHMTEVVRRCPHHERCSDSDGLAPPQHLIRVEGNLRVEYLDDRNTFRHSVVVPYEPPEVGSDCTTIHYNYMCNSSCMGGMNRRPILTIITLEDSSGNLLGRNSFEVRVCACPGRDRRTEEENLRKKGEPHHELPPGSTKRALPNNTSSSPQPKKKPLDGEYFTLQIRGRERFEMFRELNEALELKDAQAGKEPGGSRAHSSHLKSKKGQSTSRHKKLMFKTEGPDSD
Chain of Glucocorticoid receptor (Homo sapiens) (P04150 whole entry, looked up, the tested form may be a part): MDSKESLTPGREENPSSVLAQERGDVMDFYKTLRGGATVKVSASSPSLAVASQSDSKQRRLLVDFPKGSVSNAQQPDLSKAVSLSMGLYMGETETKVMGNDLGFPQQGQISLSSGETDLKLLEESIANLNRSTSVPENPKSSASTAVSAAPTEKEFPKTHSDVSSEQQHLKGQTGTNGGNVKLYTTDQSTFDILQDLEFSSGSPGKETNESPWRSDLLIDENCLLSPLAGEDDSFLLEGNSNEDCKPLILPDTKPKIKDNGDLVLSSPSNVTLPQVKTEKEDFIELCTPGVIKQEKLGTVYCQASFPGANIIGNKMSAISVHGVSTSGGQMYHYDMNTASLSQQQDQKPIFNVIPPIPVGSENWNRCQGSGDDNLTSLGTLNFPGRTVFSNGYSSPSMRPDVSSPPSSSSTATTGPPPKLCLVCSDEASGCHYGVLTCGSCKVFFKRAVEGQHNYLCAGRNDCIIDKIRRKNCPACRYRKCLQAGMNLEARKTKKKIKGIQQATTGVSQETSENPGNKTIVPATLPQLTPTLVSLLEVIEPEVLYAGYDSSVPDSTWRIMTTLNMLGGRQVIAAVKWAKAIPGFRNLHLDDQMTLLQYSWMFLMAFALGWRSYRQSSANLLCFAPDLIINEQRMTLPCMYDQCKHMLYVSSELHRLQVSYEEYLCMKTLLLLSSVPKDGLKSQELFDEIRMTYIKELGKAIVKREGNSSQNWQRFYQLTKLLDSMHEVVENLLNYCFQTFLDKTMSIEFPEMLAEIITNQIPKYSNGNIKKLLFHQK

CCCCCCCCOC(=O)c1cc(O)c(O)c(O)c1
inactive: [1] | [4] | [5] | [6] | [7] | [8] | [9] | [10] | [11] | [13] | [14]
active: [2] 43 µM | [3] 52.2 µM | [12] 5.96 µM | [15] 20 µM | [16] 36.3 µM | [17] 32.5 µM | [18] 17.3 µM | [19] 33.4 µM

CCCCCCCC[Si](OCC)(OCC)OCC
inactive: [1] | [3] | [4] | [5] | [6] | [7] | [8] | [9] | [10] | [11] | [13] | [14] | [15] | [16]
active: [8] 147 µM | [9] 155 µM | [14] 78.4 µM | [17] 18.9 µM | [18] 30.9 µM

CCN(Cc1cccnc1)C(=O)c1cccc(Cl)c1[C@]1(C)C(=O)N(Cc2ccc(OC)cc2OC)c2ccc(Cl)cc21
active: [2] 2.58 µM | [20] 8.74 µM | [8] 9.65 µM | [12] 5.87 µM | [13] 2.6 µM | [14] 4.98 µM | [15] 9.45 µM | [16] 5.85 µM | [17] 7.09 µM | [18] 11.4 µM
inactive: [1] | [5] | [6] | [7] | [9] | [10] | [11]

CCCCCCCCCCCO
active: [6] 166 µM | [15] 36.4 µM | [16] 34.2 µM | [17] 36.3 µM | [18] 31.6 µM | [19] 100 µM
inactive: [2] | [7] | [8] | [9] | [10] | [11] | [12] | [13] | [14]

CCCCCCCCN(C)CCCCCCCC
inactive: [1] | [5] | [6] | [7] | [8] | [9] | [10] | [11] | [12] | [13] | [14] | [15] | [16] | [17] | [18]

OCCO
inactive: [4] | [6] | [7] | [8] | [9] | [10] | [11] | [12] | [13] | [14] | [15] | [16] | [17] | [18]

Cc1occc1C(=O)Nc1ccc(C(=O)N2CCC(F)(F)/C(=C\C(=O)N3CCC(N4CCCCC4)CC3)c3ccccc32)cc1
inactive: [1] | [3] | [4] | [5] | [6] | [7] | [8] | [9] | [14] | [15] | [16] | [17] | [18]
active: [10] 58.3 µM | [11] 18.5 µM | [12] 22 µM | [13] 49.6 µM | [19] 53 µM

Source: PubChem BioAssay (EPA / NIEHS)
